Data reported in PubChem BioAssay AID504370 (National Center for Advancing Translational Sciences (NCATS), 2011).
The list shows a part of the results. Records with an inconclusive call do not appear. The source made the active and inactive calls. Calls come from the whole dose curve; as a rule, active = well fitted inhibition curve with a large enough effect; inconclusive = small, poorly fitted or top-dose-only effect; inactive = flat fitted curve, though single readings scatter.

assay: qHTS Assay for Compounds Blocking the Interaction Between CBF-beta and RUNX1 for the Treatment of Acute Myeloid Leukemia: ME-1 cellular proliferation; details: ME-1 cell proliferation, ATP luminescence, 48 h; series mostly up to 56.1 µM
From the text: NIH Chemical Genomics Center [NCGC]
NIH Molecular Libraries Probe Production centers Network [MLPCN]
Assay Submitter (PI): Paul Liu
Core Binding Factor (CBF) abnormalities are associated with 20-25% of all acute myeloid leukemias (AML), of which 5-10% are further sub classified as acute myelomonocytic leukemia with eosinophilia, also known as M4Eo in the FAB classification scheme. This subtype of leukemia is usually associated with chromosome 16 inversion (p13:q22). Chromosome 16 inversion results in formation of the fusion oncogene CBFB-MYH11, which encodes the fusion protein CBF-beta-SMMHC.
It has been hypothesized that the interference of CBF-beta and RUNX1 binding could have therapeutic implications for patients with CBF mediated leukemias. We developed a CBF-beta and RUNX1 binding assay in AlphaScreenTM format and optimized it for high throughput screening to search for inhibitors. The goal of this project is to screen MLPCN's compound collection (MLSMR) for identifying the inhibitors of the interaction between CBF-beta and RUNX1 proteins as research probes. If these probes work well in the animal models, the ultimate goal of this project is to development a new drug treatment for this disease.
The present assay assesses compounds ability to slow cellular proliferation in a CBFb dependent cell line, ME-1.
2uL/well media was dispensed per well into 1536-well white solid-bottom plates using Multidrop Combi dispenser. Subsequently, 23 nL/well compound solutions or DMSO controls were dispensed to the assay plates via a pintool workstation. The cells were grown in T225 flasks to 70% confluence under a standard cell culture condition (ATCC), detached with 0.25% Trypsin/EDTA, and seeded at 250 cells/well in 5uL medium (Dulbecco's Modified Eagle Medium, 10% fetal bovine serum, 1x penicillin/streptomycin).

outcome, inactive:
N#Cc1ccc(C(c2ccc(C#N)cc2)n2cncn2)cc1, COc1cc(C(=S)NCc2ccccc2)cc(Br)c1O, CC[N+](C)(CC)CCC[n+]1c(-c2ccccc2)c2cc(N)ccc2c2ccc(N)cc21, O=C(OCC1O[C@@H](OC(=O)c2cc(O)c(O)c(O)c2)[C@@H](OC(=O)c2cc(O)c(O)c(O)c2)[C@@H](OC(=O)c2cc(O)c(O)c(O)c2)[C@@H]1OC(=O)c1cc(O)c(O)c(O)c1)c1cc(O)c(O)c(O)c1 (stereo not given in full), CC(C)C(N)C(=O)OCCOCn1cnc2c(=O)[nH]c(N)nc21 (stereo not given)
